Values joined by “and” are separate entries in the source; they are usually repeats but may differ in a detail not shown here. Equal values may be shown once. Inconclusive results are not listed. More than one record can exist for a structure, and the calls need not agree. Active and inactive are the calls of the source. The calls were made as follows, unless noted: active = hit-call score of the fitted dose curve at least 0.9, where 1 is the maximum; inconclusive = response in the unintended direction; inactive = score below 0.9.
Assays:
[1] = ATG_TGFb_CIS: Attagene CIS-FACTORIAL HepG2 Assay for human Transforming Growth Factor (TGF) (AID 2282967; active = hit-call score of the fitted dose curve at least 0.9, where 1 is the maximum; inactive = score below 0.9); details: HepG2 Attagene CIS TGFb reporter, mRNA transcription; actives raise or lower the signal
How it was run: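 Transcript-level reporter readout: HepG2 transfectants, 24 h exposure, RNA to cDNA, reporter-specific PCR, fluorescent primer extension, capillary sizing against ROX standards. Gain- or loss-of-signal relative to DMSO.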

[2] = ATG_VDRE_CIS: Attagene CIS-FACTORIAL HepG2 Assay for human Vitamin D Receptor Element (VDRE) (AID 2282968; active = hit-call score of the fitted dose curve at least 0.9, where 1 is the maximum; inactive = score below 0.9); details: HepG2 VDRE cis-reporter transcription, actives raise or lower the signal
How it was run: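 Transiently transfected HepG2 cells carrying cis-regulated reporter transcription units were exposed for 24 h. Reporter mRNA was measured by RT-PCR with fluorescent labelling and capillary electrophoresis, and fitted in both directions against DMSO.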

[3] = target: X-box-binding protein 1 (Homo sapiens) (UniProt P17861); assay: ATG_Xbp1_CIS: Attagene CIS-FACTORIAL HepG2 Assay for human X-box Binding Protein 1 (XBP1) (AID 2282972; active = hit-call score of the fitted dose curve at least 0.9, where 1 is the maximum; inactive = score below 0.9); details: HepG2 XBP1 cis-element reporter, Attagene multiplex; actives raise or lower the signal
Chain of X-box-binding protein 1 (Homo sapiens) (P17861 whole entry, looked up): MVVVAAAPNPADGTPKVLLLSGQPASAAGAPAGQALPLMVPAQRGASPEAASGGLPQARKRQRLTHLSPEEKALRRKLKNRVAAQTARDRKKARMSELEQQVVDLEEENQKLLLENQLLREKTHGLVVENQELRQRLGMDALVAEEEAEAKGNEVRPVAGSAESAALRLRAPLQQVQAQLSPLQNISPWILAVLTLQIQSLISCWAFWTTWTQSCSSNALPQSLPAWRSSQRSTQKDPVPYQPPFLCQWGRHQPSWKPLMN
How it was run: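 HepG2, transient MRTU transfection (cis-promoter driven), 24 h compound exposure. Total RNA → oligo(dT) RT → PCR → 6-FAM labeling → HpaI cut → CE. Bidirectional fit vs DMSO.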

[4] = ATG_M_19_TRANS: Attagene TRANS-FACTORIAL HepG2 Assay for M19 Transcription Factor (Internal Marker) (AID 2282974); details: HepG2 Attagene TRANS-FACTORIAL M19 internal marker reporter
How it was run: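 HepG2 transiently transfected with GAL4-UAS multiplex reporter constructs, exposed 24 h; reporter RNA quantified by RT-PCR, 6-FAM labeling, HpaI digestion and capillary electrophoresis; internal background marker fitted upward versus DMSO.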

[5] = target: Glucocorticoid receptor (Homo sapiens) (UniProt P04150); assay: ATG_GR_TRANS: Attagene TRANS-FACTORIAL HepG2 Assay for human Glucocorticoid Receptor (GR) (AID 2282978); details: HepG2 Attagene TRANS GR reporter, mRNA transcription;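 also: activators score as hits since higher reporter transcript over DMSO is fitted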
Chain of Glucocorticoid receptor (Homo sapiens) (P04150 whole entry, looked up, the tested form may be a part): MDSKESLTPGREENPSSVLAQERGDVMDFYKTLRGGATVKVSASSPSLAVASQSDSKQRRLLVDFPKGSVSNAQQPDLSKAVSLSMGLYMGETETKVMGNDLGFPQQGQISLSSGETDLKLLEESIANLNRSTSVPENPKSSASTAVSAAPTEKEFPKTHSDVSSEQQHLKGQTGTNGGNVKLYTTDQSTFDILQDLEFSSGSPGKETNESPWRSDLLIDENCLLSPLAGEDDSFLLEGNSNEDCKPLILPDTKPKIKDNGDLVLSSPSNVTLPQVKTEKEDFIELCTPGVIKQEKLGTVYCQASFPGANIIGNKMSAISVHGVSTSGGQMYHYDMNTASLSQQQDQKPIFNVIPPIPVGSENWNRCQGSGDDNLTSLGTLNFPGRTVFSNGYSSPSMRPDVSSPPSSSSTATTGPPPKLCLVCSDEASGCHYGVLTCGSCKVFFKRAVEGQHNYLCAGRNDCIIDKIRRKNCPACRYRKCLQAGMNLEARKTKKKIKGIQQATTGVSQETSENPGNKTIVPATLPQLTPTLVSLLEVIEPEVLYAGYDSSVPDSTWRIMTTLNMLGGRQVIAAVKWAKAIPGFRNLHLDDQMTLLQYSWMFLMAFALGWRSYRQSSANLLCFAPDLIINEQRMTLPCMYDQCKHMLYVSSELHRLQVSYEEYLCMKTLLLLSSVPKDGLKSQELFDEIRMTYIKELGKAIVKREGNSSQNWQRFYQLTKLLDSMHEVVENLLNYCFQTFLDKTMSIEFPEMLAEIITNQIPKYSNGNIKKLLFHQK
How it was run: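 HepG2 cells transiently transfected with GAL4-UAS reporter units and exogenous GR-Gal4 chimera, dosed 24 h. Reporter mRNA by RT-PCR, FAM labeling, HpaI digest and capillary electrophoresis; gain-of-signal fit versus DMSO.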

[6] = target: Bile acid receptor (Homo sapiens) (UniProt Q96RI1); assay: ATG_FXR_TRANS: Attagene TRANS-FACTORIAL HepG2 Assay for Farnesoid X Receptor (FXR) (AID 2282979); details: HepG2 Attagene TRANS FXR-GAL4 reporter transcription;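 also: hits raise reporter mRNA above DMSO so AC50 marks FXR activation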
Chain of Bile acid receptor (Homo sapiens) (Q96RI1 whole entry, looked up, the tested form may be a part): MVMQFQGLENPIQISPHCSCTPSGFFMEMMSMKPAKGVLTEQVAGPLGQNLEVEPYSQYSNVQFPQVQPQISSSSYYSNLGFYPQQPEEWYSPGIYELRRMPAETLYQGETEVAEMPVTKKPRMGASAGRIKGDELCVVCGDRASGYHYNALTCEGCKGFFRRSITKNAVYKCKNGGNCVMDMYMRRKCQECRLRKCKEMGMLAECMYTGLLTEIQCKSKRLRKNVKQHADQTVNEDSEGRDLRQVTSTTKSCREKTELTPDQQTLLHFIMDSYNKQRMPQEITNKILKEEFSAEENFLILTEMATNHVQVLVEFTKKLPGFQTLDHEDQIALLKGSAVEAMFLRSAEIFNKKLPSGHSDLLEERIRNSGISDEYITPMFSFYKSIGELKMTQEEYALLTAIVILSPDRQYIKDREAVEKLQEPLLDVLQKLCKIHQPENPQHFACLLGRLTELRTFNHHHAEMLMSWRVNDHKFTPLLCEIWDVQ
How it was run: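 After 24 h chemical treatment of transfected HepG2 cells, GAL4-UAS reporter transcripts driven by an exogenous FXR-GAL4 fusion were measured by RT-PCR and capillary electrophoresis. Increases over DMSO were fitted.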

[7] = target: Oxysterols receptor LXR-alpha (Homo sapiens) (UniProt Q13133); assay: ATG_LXRa_TRANS: Attagene TRANS-FACTORIAL HepG2 Assay for human Liver X Receptor alpha (LXRa) (AID 2282980); details: HepG2 Attagene TRANS reporter, LXRa transactivation
Chain of Oxysterols receptor LXR-alpha (Homo sapiens) (Q13133 whole entry, looked up, the tested form may be a part): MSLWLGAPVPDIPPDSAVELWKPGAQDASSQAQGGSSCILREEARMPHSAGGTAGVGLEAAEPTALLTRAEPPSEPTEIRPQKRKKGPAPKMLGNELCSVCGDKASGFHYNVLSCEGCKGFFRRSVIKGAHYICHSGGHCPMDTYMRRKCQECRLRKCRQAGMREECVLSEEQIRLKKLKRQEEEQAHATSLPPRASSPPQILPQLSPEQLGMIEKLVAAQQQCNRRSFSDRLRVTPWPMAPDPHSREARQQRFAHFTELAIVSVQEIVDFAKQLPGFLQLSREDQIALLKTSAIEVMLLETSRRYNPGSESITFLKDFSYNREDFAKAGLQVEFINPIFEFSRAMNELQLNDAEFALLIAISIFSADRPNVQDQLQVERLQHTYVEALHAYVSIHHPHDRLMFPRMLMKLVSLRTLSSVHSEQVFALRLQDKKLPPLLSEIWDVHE
How it was run: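 In this multiplexed TRANS system, compounds act on HepG2 cells carrying GAL4-UAS reporter units and a receptor-GAL4 fusion for 24 h. Induced reporter RNA is amplified, fluorescently labelled and sized by capillary electrophoresis, with DMSO as baseline.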

[8] = target: Hepatocyte nuclear factor 4-alpha (Homo sapiens) (UniProt P41235); assay: ATG_HNF4a_TRANS: Attagene TRANS-FACTORIAL HepG2 Assay for human Hepatocyte Nuclear Factor 4 alpha (HNF4a) (AID 2282982); details: HepG2 HNF4a transactivation reporter, mRNA readout
Chain of Hepatocyte nuclear factor 4-alpha (Homo sapiens) (P41235 whole entry, looked up, the tested form may be a part): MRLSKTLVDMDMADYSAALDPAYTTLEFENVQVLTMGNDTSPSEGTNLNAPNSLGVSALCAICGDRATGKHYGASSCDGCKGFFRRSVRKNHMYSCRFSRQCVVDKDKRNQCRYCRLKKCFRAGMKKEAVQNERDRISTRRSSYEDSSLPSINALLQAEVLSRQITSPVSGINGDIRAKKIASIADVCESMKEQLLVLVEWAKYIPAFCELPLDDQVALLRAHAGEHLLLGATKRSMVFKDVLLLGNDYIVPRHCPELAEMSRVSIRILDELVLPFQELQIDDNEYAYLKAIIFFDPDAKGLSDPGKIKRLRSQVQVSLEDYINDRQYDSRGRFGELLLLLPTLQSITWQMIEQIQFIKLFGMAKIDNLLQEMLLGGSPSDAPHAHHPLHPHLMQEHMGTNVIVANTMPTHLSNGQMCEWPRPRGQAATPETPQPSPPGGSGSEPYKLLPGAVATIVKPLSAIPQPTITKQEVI
How it was run: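 HepG2 cells transiently transfected with HNF4a-Gal4 chimera and GAL4-UAS reporter units, dosed for 24 h. Reporter mRNA measured by RT-PCR, fluorescent primer extension and capillary electrophoresis; gain-of-signal fitted relative to DMSO.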

[9] = ATG_M_06_TRANS: Attagene TRANS-FACTORIAL HepG2 Assay for M06 Transcription Factor (Internal Marker) (AID 2282983); details: HepG2 Attagene TRANS M06 internal marker reporter;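 also: reporter transcript level by RT-PCR then capillary electrophoresis fluorescence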
How it was run: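 Internal-marker background readout from a multiplexed TRANS reporter system in HepG2; 24 h dosing; mRNA induction quantified by RT-PCR plus capillary electrophoresis fluorescence; DMSO as negative control and baseline.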

[10] = target: Transcriptional activator Myb (Homo sapiens) (UniProt P10242); assay: ATG_Myb_CIS: Attagene CIS-FACTORIAL HepG2 Assay for human Myeloblastosis (Myb) Proto-Oncogene Transcription Factor (AID 2282986; active = hit-call score of the fitted dose curve at least 0.9, where 1 is the maximum; inactive = score below 0.9); details: HepG2 Attagene CIS-FACTORIAL Myb reporter transcription; actives raise or lower the signal
Chain of Transcriptional activator Myb (Homo sapiens) (P10242 whole entry, looked up): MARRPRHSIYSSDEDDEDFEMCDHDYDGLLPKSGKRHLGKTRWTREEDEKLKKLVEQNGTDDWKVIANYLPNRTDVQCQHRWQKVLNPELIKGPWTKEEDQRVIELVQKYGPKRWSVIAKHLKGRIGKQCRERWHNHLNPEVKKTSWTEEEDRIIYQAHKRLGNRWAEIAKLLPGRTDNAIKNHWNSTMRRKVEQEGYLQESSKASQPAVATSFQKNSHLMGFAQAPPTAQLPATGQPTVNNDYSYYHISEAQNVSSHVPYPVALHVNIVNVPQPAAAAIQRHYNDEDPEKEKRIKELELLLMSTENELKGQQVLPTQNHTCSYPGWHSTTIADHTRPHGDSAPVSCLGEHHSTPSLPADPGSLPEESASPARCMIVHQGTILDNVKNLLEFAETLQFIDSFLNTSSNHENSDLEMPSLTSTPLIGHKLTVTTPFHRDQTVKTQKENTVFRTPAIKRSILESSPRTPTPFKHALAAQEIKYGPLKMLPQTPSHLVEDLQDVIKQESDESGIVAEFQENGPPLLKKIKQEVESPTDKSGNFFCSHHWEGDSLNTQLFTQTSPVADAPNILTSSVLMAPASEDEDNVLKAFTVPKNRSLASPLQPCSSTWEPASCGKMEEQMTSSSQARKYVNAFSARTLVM
How it was run: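 Transiently transfected HepG2 cells carrying a multiplexed cis-promoter reporter set report endogenous Myb activity after 24 h compound exposure. Reporter mRNA is read by RT-PCR with capillary electrophoresis of fluorescent products, fitted bidirectionally against DMSO.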

[11] = target: Nuclear respiratory factor 1 (Homo sapiens) (UniProt Q16656); assay: ATG_NRF1_CIS: Attagene CIS-FACTORIAL HepG2 Assay for human Nuclear Respiratory Factor 1 (NRF1) Orphan Gene (AID 2282987; active = hit-call score of the fitted dose curve at least 0.9, where 1 is the maximum; inactive = score below 0.9); details: HepG2 NRF1 cis-element reporter, Attagene multiplex; actives raise or lower the signal
How it was run: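 HepG2 cells transiently transfected with multiple cis-regulated reporter units, exposed 24 h. Reporter mRNAs measured by RT-PCR, fluorescent labelling, HpaI digestion and capillary electrophoresis; bidirectional fitting against DMSO.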

[12] = ATG_NFI_CIS: Attagene CIS-FACTORIAL HepG2 Assay for human Nuclear Factor I (NFI) (AID 2282989; active = hit-call score of the fitted dose curve at least 0.9, where 1 is the maximum; inactive = score below 0.9); details: HepG2 cis-regulatory reporter, NFI response element transcription; actives raise or lower the signal
How it was run: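 After transient transfection of HepG2 with cis-promoter reporter constructs and 24 h dosing, RNA is reverse-transcribed, amplified, 6-FAM end-labelled and HpaI-digested before capillary analysis. Bidirectional curve fitting against DMSO.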

[13] = target: Nuclear receptor subfamily 1 group I member 3 (Homo sapiens) (UniProt Q14994); assay: ATG_CAR_TRANS: Attagene TRANS-FACTORIAL HepG2 Assay for human Constitutive Androstane Receptor (CAR) (AID 2282969); details: HepG2 Attagene TRANS-FACTORIAL CAR reporter;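 also: activators raise reporter mRNA above DMSO so AC50 marks induction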
Chain of Nuclear receptor subfamily 1 group I member 3 (Homo sapiens) (Q14994 whole entry, looked up, the tested form may be a part): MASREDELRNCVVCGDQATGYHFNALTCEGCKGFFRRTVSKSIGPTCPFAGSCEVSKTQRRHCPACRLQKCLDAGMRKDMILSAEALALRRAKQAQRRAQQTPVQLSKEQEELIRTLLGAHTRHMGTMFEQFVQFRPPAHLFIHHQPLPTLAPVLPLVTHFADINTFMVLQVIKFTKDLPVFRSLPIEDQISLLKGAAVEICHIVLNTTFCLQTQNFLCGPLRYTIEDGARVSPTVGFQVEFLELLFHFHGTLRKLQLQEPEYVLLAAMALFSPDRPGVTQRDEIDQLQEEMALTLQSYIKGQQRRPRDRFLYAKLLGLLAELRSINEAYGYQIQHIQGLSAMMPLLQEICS
How it was run: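 HepG2 cells transiently transfected with GAL4-UAS reporter units; TRANS format reads activity of exogenous chimeric NR-Gal4 protein. After 24 h dosing, reporter mRNA quantified by RT-PCR, 6-FAM labelling and capillary electrophoresis; gain of signal fitted against DMSO.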

[14] = ATG_GAL4_TRANS: Attagene TRANS-FACTORIAL HepG2 Assay for GAL4 (Internal Marker) (AID 2282976); details: HepG2 Attagene TRANS GAL4 internal marker reporter
How it was run: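 Liver HepG2 line bearing multiplexed GAL4-UAS reporter constructs; 24 h chemical treatment. Transcripts were quantified as fluorescent fragments on capillary electrophoresis after RT-PCR and HpaI cut, with activity fitted upward from DMSO.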

[15] = target: Estrogen-related receptor gamma (Homo sapiens) (UniProt P62508); assay: ATG_ERRg_TRANS: Attagene TRANS-FACTORIAL HepG2 Assay for human Estrogen-Related Receptor gamma (ERRg) (AID 2282977); details: HepG2 Attagene TRANS reporter, ERRg transactivation;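 also: hits increase reporter signal over DMSO so potencies reflect activators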
Chain of Estrogen-related receptor gamma (Homo sapiens) (P62508 whole entry, looked up, the tested form may be a part): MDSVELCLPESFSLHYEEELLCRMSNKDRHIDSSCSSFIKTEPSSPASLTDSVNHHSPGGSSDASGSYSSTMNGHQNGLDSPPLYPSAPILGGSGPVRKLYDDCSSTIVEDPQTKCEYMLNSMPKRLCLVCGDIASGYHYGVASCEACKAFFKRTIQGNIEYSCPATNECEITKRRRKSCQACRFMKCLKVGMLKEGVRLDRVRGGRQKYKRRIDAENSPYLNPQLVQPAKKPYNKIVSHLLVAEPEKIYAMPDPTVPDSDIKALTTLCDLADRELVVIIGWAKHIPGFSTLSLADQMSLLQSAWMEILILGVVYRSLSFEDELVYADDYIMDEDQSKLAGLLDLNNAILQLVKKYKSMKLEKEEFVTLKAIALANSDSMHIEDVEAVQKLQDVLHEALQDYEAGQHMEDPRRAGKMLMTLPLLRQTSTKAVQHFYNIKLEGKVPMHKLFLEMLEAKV
How it was run: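 Transfect HepG2 with multiple GAL4-UAS reporter transcription units; dose chemicals 24 h; isolate RNA, reverse-transcribe with oligo(dT), PCR-amplify, label with 6-FAM, digest with HpaI; size fragments by capillary electrophoresis. DMSO serves as negative control.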

[16] = target: Oxysterols receptor LXR-beta (Homo sapiens) (UniProt P55055); assay: ATG_LXRb_TRANS: Attagene TRANS-FACTORIAL HepG2 Assay for human Liver X Receptor beta (LXRb) (AID 2282981); details: HepG2 Attagene TRANS GAL4-LXRb reporter, mRNA
Chain of Oxysterols receptor LXR-beta (Homo sapiens) (P55055 whole entry, looked up, the tested form may be a part): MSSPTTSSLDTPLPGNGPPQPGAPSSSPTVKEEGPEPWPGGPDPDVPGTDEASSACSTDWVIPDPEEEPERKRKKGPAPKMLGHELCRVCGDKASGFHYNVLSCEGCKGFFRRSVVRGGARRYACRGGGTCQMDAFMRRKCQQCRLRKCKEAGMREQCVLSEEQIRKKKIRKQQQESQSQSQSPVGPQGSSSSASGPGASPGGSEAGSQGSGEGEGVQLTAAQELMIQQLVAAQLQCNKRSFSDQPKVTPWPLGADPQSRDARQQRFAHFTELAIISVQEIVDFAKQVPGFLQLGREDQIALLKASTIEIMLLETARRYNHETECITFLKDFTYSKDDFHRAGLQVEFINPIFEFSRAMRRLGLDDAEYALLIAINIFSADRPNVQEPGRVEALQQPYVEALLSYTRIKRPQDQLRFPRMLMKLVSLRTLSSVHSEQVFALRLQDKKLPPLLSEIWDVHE
How it was run: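 HepG2 cells transiently transfected with GAL4-UAS reporter units for chimeric NR-Gal4 proteins, dosed for 24 h. Reporter transcripts measured by RT-PCR and capillary electrophoresis; gain-of-signal fitting relative to DMSO.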

[17] = target: Nuclear receptor subfamily 4 group A member 2 (Homo sapiens) (UniProt P43354); assay: ATG_NURR1_TRANS: Attagene TRANS-FACTORIAL HepG2 Assay for human Nuclear Receptor Related Protein 1 (NURR1) (AID 2282985); details: HepG2 Attagene TRANS reporter, mRNA readout
How it was run: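 HepG2 cells transiently transfected with NURR1-Gal4 chimera and GAL4-UAS reporter units; after 24 hr compound exposure, reporter mRNA quantified by RT-PCR and capillary electrophoresis; gain of signal fitted against DMSO.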

[18] = target: Estrogen receptor (Homo sapiens) (UniProt P03372); assay: ATG_ERa_TRANS: Attagene TRANS-FACTORIAL HepG2 Assay for human Estrogen Receptor alpha (ERa) (AID 2282970); details: HepG2 Attagene TRANS ERa GAL4 reporter, mRNA
Chain of Estrogen receptor (Homo sapiens) (P03372 whole entry, looked up, the tested form may be a part): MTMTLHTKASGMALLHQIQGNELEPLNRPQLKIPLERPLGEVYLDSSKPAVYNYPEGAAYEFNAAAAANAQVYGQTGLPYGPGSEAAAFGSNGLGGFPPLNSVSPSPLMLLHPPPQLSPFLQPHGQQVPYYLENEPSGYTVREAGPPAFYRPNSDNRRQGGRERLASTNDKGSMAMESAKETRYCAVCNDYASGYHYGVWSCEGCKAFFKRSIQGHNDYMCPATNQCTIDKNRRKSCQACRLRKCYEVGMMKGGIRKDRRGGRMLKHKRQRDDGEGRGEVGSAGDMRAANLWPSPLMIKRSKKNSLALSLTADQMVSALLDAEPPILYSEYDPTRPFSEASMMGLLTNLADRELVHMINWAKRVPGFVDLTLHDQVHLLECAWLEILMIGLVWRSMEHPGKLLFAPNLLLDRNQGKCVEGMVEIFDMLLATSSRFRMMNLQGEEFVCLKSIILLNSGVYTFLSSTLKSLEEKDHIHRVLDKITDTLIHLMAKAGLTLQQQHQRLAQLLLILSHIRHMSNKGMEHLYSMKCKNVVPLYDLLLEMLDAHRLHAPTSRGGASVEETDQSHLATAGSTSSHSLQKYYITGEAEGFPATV
How it was run: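 Multiplexed cell-based reporter format in HepG2: chimeric ERa-Gal4 protein drives GAL4-UAS reporter transcription. Fluorescent reporter mRNA quantified by capillary electrophoresis 24 hours after dosing; endpoint fitted as signal gain against DMSO.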

[19] = ATG_M_32_TRANS: Attagene TRANS-FACTORIAL HepG2 Assay for M32 Transcription Factor (Internal Marker) (AID 2282984); details: HepG2 Attagene TRANS M32 internal marker reporter;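 also: transcript level of a background control reporter unit measured by RT-PCR and capillary electrophoresis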
How it was run: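 HepG2 cells transiently transfected with GAL4-UAS reporter units, dosed for 24 hours. Reporter mRNA quantified by RT-PCR, 6-FAM labelling, HpaI digestion and capillary electrophoresis; internal-marker signal fitted upward relative to DMSO.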

Measured: AC50

C=CCc1ccc(OC)c(OC)c1
not listed: [13] | [14] | [15] | [16] | [17] | [18] | [19]
inactive: all other assays above

S=c1[nH]c2ccccc2s1
not listed: [4] | [6] | [11] | [16] | [17] | [18] | [19]
inactive: all other assays above

O=[Si]=O
not listed: [5] | [6] | [11] | [13]
inactive: all other assays above

From PubChem BioAssay (EPA / NIEHS)
